Measured values as given in PubChem BioAssay (NCATS).
Where “and” joins values, the source holds several entries; their conditions need not be identical. Identical values can stand only once. Records with an inconclusive call do not appear. A call without a number means that no potency is given here. Calls of active or inactive are those of the source. Unless noted, calls come from the whole dose curve; as a rule, active = well fitted curve in the direction sought with a large enough effect; inconclusive = small, poorly fitted or top-dose-only effect, or another doubt; inactive = no such curve, though single readings can be large; an effect the other way counts as inactive or inconclusive.

Legend:
[1] = Validation of Assay for Modulators of Lamin A Splicing (AID 1459; active = well fitted curve in the direction sought with a large enough effect in the signal ratio; the % refers to the signal ratio;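 note: cells exposed to compound for two days before reading; ratio rise marks activators and ratio drop marks inhibitors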)
Procedure, shortened: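 Dual-reporter HeLa S3 line (lamin A-EGFP minigene, DsRed2) treated with compounds 48 hrs, 0.5% DMSO final. Endpoint: EGFP/DsRed2 total intensity ratio from laser-scanning microplate cytometry.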

[2] = qHTS Assay for Lipid Storage Modulators (AID 1519; calls by dose curve); settings: Drosophila S3 cells, BODIPY lipid droplet/cell ratio, laser cytometry, cells loaded with oleic acid; for activity change, negative = inhibition: at 57.5 µM (top of the series)
Procedure, shortened: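 Cells seeded at 5,000 per well were treated with compounds over a concentration series and loaded with oleic acid (400 uM, as added). Lipid droplet fluorescence (488 nm excitation, 500-530 nm channel) was read by laser-scanning cytometry and normalized to 20 uM Triacsin C.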

[3] = molecular target: DNA repair nuclease/redox regulator APEX1 (Homo sapiens) (UniProt P27695); assay: qHTS Validation Assay for Inhibitors of the Human Apurinic/apyrimidinic Endonuclease 1 (APE1) (AID 1705; note: potency is the fitted concentration of half-maximal effect;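 for activity change, negative = inhibition: TAMRA fluorescence gain over two minutes as APE1 cuts a quenched THF abasic duplex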)
DNA repair nuclease/redox regulator APEX1 (Homo sapiens), sequence (P27695 whole entry, looked up): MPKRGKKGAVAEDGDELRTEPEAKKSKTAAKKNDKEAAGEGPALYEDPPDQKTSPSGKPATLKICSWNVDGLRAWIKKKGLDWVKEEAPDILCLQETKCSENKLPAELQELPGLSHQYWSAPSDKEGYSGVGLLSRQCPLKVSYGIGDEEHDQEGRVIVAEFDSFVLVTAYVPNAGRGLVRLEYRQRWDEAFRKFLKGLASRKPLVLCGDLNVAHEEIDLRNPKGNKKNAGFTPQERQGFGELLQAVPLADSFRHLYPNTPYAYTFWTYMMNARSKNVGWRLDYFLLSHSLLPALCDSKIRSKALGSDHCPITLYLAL
Procedure, shortened: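 Substrate: 50 nM final fluorophore/quencher THF-abasic duplex. Enzyme preincubated with compounds 15 min, RT. Progress derived from fluorescence difference, third minus first kinetic read.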

[4] = Counterscreen for APE1 Inhibitors: Fluorescent Dye Displacement Validation Assay (AID 1707)
Procedure, shortened: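 ThO 250 nM + dsDNA 50 nM (THF abasic site, 5'-TAMRA), Tris-HCl pH7.5/50mM NaCl/2 mM MgCl2/0.01% Tween-20; compounds pin-transferred; ex 480/em 540 nm endpoint. Neutral = no compound; no-DNA ThO wells = negative control.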

[5] = molecular target: Endonuclease 4 (Escherichia coli (strain K12)) (UniProt P0A6C1); assay: Counterscreen for APE1 Inhibitors: qHTS Validation Assay for Inhibitors of Endonuclease IV (AID 1708)
Procedure, shortened: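 Concentration-response counterscreen run identically to the APE1 assay: 15 min room-temperature preincubation of 2 nM enzyme with compound, reaction started with 50 nM quenched abasic DNA, progress taken from kinetic fluorescence.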

[6] = qHTS for differential inhibitors of proliferation of Plasmodium falciparum line 7G8 (AID 1815);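 note: parasite growth measured after three days of incubation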; note: potency is the fitted concentration of half-maximal effect
[7] = qHTS for differential inhibitors of proliferation of Plasmodium falciparum line GB4 (AID 1816); settings: Potency: Plasmodium falciparum GB4 proliferation inhibition;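 note: parasite growth measured after 72 h incubation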; note: potency is the fitted concentration of half-maximal effect
[8] = qHTS for differential inhibitors of proliferation of Plasmodium falciparum line 3D7 (AID 1876); note: potency is the fitted concentration of half-maximal effect
[9] = qHTS for differential inhibitors of proliferation of Plasmodium falciparum line D10 (AID 1877);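 note: parasites grown with compound for 72 h before DNA staining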; note: potency is the fitted concentration of half-maximal effect
[10] = qHTS for differential inhibitors of proliferation of Plasmodium falciparum line Dd2 (AID 1882); settings: Potency: Plasmodium falciparum Dd2 proliferation inhibition; note: nearly all actives have a fitted effect of over 65% in size; note: potency is the fitted concentration of half-maximal effect
Procedure, shortened: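 Dd2-infected erythrocytes (0.3% parasitemia, 2.5% hematocrit final) incubated with compound 72 h at 37 C, 5% CO2; lysed with saponin/Triton buffer containing SYBR Green I, incubated overnight in the dark, then read by fluorescence (485/535 nm). Normalized to 0.29 uM artemisinin and DMSO.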

[11] = qHTS for differential inhibitors of proliferation of Plasmodium falciparum line W2 (AID 1883); settings: Potency: Plasmodium falciparum W2 proliferation inhibition;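 note: parasites grown with compound for 72 h before lysis and staining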; note: potency is the fitted concentration of half-maximal effect
[12] = qHTS for differential inhibitors of proliferation of Plasmodium falciparum line HB3 (AID 1886); settings: Potency: Plasmodium falciparum HB3 proliferation inhibition;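 note: parasites grown with compound for 72 h before SYBR Green readout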; note: potency is the fitted concentration of half-maximal effect
[13] = molecular target: Alpha-galactosidase A (Homo sapiens) (UniProt P06280); assay: Counterscreen for Glucocerebrosidase Inhibitors: qHTS Assay for Human alpha-Galactosidase at pH 4.5 (AID 992)
Alpha-galactosidase A (Homo sapiens), sequence (P06280 whole entry, looked up): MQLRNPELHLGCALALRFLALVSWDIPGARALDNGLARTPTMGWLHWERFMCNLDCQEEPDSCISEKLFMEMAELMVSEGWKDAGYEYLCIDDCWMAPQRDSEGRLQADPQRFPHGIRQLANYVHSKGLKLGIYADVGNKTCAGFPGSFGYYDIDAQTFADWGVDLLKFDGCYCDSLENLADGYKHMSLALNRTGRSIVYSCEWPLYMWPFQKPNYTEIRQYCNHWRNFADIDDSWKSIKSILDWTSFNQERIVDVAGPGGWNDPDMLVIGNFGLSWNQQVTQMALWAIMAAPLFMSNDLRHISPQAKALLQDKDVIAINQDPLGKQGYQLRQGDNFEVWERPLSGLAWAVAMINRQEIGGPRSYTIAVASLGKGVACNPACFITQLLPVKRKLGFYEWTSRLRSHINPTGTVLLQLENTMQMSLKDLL
Procedure, shortened: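 Read-out is 4-methylumbelliferone fluorescence (365 nm excitation, 440 nm emission) after a pH 10 NaOH/glycine stop. Reactions held 2 nM enzyme and 80 uM substrate at pH 4.5 for 20 min at room temperature.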

[14] = molecular target: Alpha-galactosidase (Coffea arabica) (UniProt Q42656); assay: Counterscreen for Glucocerebrosidase Inhibitors: qHTS Assay for Coffee Bean alpha-Galactosidase at pH 5.9 (AID 998)
Alpha-galactosidase (Coffea arabica), sequence (Q42656 whole entry, looked up): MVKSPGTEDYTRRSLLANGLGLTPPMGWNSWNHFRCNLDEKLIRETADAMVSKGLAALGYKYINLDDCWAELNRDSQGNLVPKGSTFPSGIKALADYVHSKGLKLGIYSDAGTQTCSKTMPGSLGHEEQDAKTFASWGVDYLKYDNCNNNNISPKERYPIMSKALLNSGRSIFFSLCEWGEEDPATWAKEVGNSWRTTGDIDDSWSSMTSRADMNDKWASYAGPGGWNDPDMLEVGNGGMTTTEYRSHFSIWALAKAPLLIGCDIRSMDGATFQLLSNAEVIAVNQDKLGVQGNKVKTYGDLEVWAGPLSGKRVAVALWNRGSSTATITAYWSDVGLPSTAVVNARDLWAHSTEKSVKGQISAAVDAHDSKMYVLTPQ
Procedure, shortened: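 Green coffee bean enzyme (2 nM final) was incubated with compounds (0.7 nM–77 uM) and 4-methylumbelliferyl alpha-D-galactopyranoside (80 uM) in citrate buffer pH 5.9, 20 min at room temperature. High-pH stop; fluorescence 365/440 nm; AC50 from Hill fits.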

[15] = qHTS Assay for Modulators of Human Peripheral Myelin Protein 22 (PMP22) Expression/Activity (AID 1967; active = well fitted curve in the direction sought with a large enough effect in the signal ratio; the % refers to the signal ratio)
Procedure, shortened: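 Engineered MSC80 cells, Pmp22-promoter green and EF-alpha red luciferase reporters; 24h compound treatment at 37 °C. Concentration-response fits on green, red and ratio signals, each overlap-corrected, with %Activity normalized to untreated wells.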

[16] = molecular target: alpha-glucosidase (Oryza sativa, rice) (UniProt Q653V4); assay: Counterscreen for Glucocerebrosidase Inhibitors: qHTS Assay for Rice alpha-Glucosidase at pH 5.0 (AID 997)
Procedure, shortened: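 Rice alpha-glucosidase (4 nM final) with 400 uM 4-methylumbelliferyl-alpha-D-glucopyranoside in citrate buffer pH 5.0, 20 min at room temperature, stopped at pH 10; fluorescence 365/440 nm, compounds 0.7 nM–77 uM, AC50 from Hill fits.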

[17] = measured here: cell count channel max response
[18] = measured here: lipid channel max response

Compound | outcome [1] | activity change, negative = inhibition [2] | max response [2, 17] | max response [2, 18] | Potency [3] | Potency [4] | Potency [5] | Potency [6] | Potency [7] | Potency [8] | Potency [9] | Potency [10] | Potency [11] | Potency [12] | outcome [13] | outcome [14] | outcome [15] | outcome [16]
CC1OC1P(=O)(O)O (stereo not drawn) | inactive | 3.73% (inactive) | 11.8% | 19.6% | inactive | inactive | inactive | inactive | inactive | inactive | inactive | inactive | inactive | inactive |  |  |  | 
Nc1ccc(CCN2CCN(c3cccc(C(F)(F)F)c3)CC2)cc1 | inactive | 2.29% (inactive) | -6.99% | -6.09% | inactive | inactive |  | 7.94 µM (active) |  | inactive |  | inactive | 10 µM (active) | inactive | inactive | inactive |  | 
COc1ccc(CNC(=O)/C=C/c2ccc3[nH]cc(CCN(C)C)c3c2)cc1 | inactive | -4.95% (inactive) | -78.1% | -80.1% |  | inactive |  | 11.2 µM (active) | 11.2 µM (active) | 8.91 µM (active) | 11.2 µM (active) |  | 8.91 µM (active) | 10 µM (active) |  |  |  | 
C[N+]1(C)CCN(c2ccccc2)CC1 | inactive | 1.07% (inactive) | -21.1% | -16.2% |  | inactive | inactive | inactive | inactive |  | inactive | inactive |  | inactive | inactive | inactive |  | 
CCCN1CC[C@@H]2c3cc(O)ccc3CC[C@@H]21 | inactive | 1.73% (inactive) | 47.3% | 49.1% | inactive | inactive |  |  |  | inactive |  | inactive | 10 µM (active) | inactive |  |  | inactive | 
NCCc1c[nH]c2ccc(C(N)=O)cc12 | inactive | -0.884% (inactive) | 2.92% | 1.87% |  | inactive |  | inactive | inactive | inactive | inactive | inactive |  | inactive | inactive | inactive | inactive | 
N[C@@]1(C(=O)O)CC[C@@H](C(=O)O)C1 | inactive | -2.99% (inactive) | -46.9% | -46.9% |  | inactive | inactive | inactive | inactive | inactive | inactive | inactive | inactive | inactive |  |  | inactive | 
O=[N+]([O-])c1cc(O)c(O)c([N+](=O)[O-])c1 | inactive | 9.72% (inactive) and 0.381% (inactive) | 15.9% and 33.6% | 26.8% and 29.7% |  | inactive | inactive | inactive | inactive | inactive | inactive | inactive | inactive | inactive | inactive | inactive |  | inactive
NCC(O)c1cc(O)c(O)cc1F (stereo not drawn) | inactive | -0.0544% (inactive) | -35.5% | -39.7% | 35.5 µM (active) | inactive | inactive |  | inactive | inactive | inactive | inactive |  | inactive |  |  |  | 
N[C@@H](Cn1oc(=O)[nH]c1=O)C(=O)O | inactive | 3.82% (inactive) | 22.6% | 26.9% | inactive | inactive | inactive | inactive | inactive | inactive | inactive | inactive | inactive | inactive | inactive | inactive | inactive | 
C[N+](C)(C)CC#CCOC(=O)Nc1cccc(Cl)c1 | inactive | -0.494% (inactive) | -7.08% | -8.94% | inactive | inactive |  |  |  | 12.6 µM (active) | 11.2 µM (active) | inactive | 12.6 µM (active) |  | inactive | inactive | inactive | inactive
C[N+](C)(C)CC#CCN1CCCC1=O | inactive | 1.94% (inactive) | 5.23% | 8.27% |  | inactive |  |  | inactive | inactive | inactive | inactive |  | inactive | inactive | inactive |  | inactive
Oc1ccc2c3c1O[C@H]1c4oc5ccccc5c4C[C@@]4(O)C(C2)N(CC2CC2)CCC314 (stereo partly drawn) | inactive | 0.729% (inactive) | 69% | 72% |  | inactive | inactive | 8.91 µM (active) | 3.16 µM (active) | 7.94 µM (active) | 12.6 µM (active) | 10 µM (active) | 3.16 µM (active) | 11.2 µM (active) |  |  |  | 
CC12NC(Cc3ccccc31)c1ccccc12 (stereo not drawn) | inactive | -2.09% (inactive) | 1.93% | -0.147% | inactive | inactive | inactive |  | 5.01 µM (active) | inactive | inactive | 7.94 µM (active) | 4.47 µM (active) | inactive |  |  | inactive | 
CCCN(CCC)C1CCc2cccc(O)c2C1 (stereo not drawn) | inactive | -0.917% (inactive) | -31.4% | -33.3% | inactive | inactive | inactive | inactive | inactive | inactive | inactive | inactive | inactive | inactive |  |  | inactive | 
CN1C2CCC1CC(OC(c1ccccc1)c1ccccc1N)C2 (stereo not drawn) | inactive | 0.575% (inactive) | -2.6% | -1.25% | inactive | inactive | inactive | 8.91 µM (active) | 5.62 µM (active) | 11.2 µM (active) |  |  | 2.51 µM (active) | 10 µM (active) |  |  |  | 
Cc1[nH]c2ccc(O)cc2c1CCN | inactive | -0.216% (inactive) | -4.56% | -4.28% | inactive | inactive | inactive | inactive | inactive | inactive | inactive | inactive | inactive | inactive | inactive | inactive | inactive | 
